Data as given in PubChem BioAssay AID1159580 (chemical genetic matrix, 2015).
Among all 5,500 compounds or so, about 2,000 (36%) were called active. Roughly 18% stayed inconclusive and do not appear here. Cut-off read from the data, not from the text of the source: active = normalized growth mostly below about 0.91 (no sharp cut-off); inconclusive = no clear call, values can overlap the other calls; inactive = mostly above about 0.92. Some of the results follow.

Test: chemical genetic growth profiling, strain panel (AID 1159580);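 note: tested at 20 µM; growth read once vehicle control cultures reached saturation at 30 °C; 1 = growth at the plate median or of vehicle wells; lower values mean less growth of the strain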
Conditions: growth OD

Measured: normalized growth

C[C@](N)(Cc1ccc(O)c(O)c1)C(=O)O
inactive: S. cerevisiae deletion strains, locus YJR075W, strain HOC1, stronger effect = lower value 1.01 | S. cerevisiae deletion strains, locus YKL009W, strain mrt4, stronger effect = lower value 0.97 | S. cerevisiae deletion strains, locus YKL068W, stronger effect = lower value 0.997 | S. cerevisiae deletion strains, locus YKL085W, strain MDH1 (second series), stronger effect = lower value 0.983 | S. cerevisiae deletion strains, locus YKL085W, strain MDH1, stronger effect = lower value 0.983 | S. cerevisiae deletion strains, locus YKL160W, strain elf1, stronger effect = lower value 0.927 | S. cerevisiae deletion strains, locus YKL190W, strain CNB1, stronger effect = lower value 0.951 | S. cerevisiae deletion strains, locus YKR001C, strain vps1, stronger effect = lower value 0.979 | S. cerevisiae deletion strains, locus YKR026C, strain gcn3, stronger effect = lower value 0.986 | S. cerevisiae deletion strains, locus YKR091W, strain srl3, stronger effect = lower value 0.972 | S. cerevisiae deletion strains, locus YLL001W, strain dnm1, stronger effect = lower value 0.914 | S. cerevisiae deletion strains, locus YLL026W, stronger effect = lower value 0.984 | S. cerevisiae deletion strains, locus YLL041C, strain sdh2, stronger effect = lower value 0.994 | S. cerevisiae deletion strains, locus YLR027C, strain aat2, stronger effect = lower value 0.983 | S. cerevisiae deletion strains, locus YLR039C, strain RIC1, stronger effect = lower value 0.975 | S. cerevisiae deletion strains, locus YLR058C, strain SHM2, stronger effect = lower value 0.979 | S. cerevisiae deletion strains, locus YLR102C, strain apc9, stronger effect = lower value 1 | S. cerevisiae deletion strains, locus YLR113W, strain HOG1, stronger effect = lower value 1 | S. cerevisiae deletion strains, locus YLR221C, strain rsa3, stronger effect = lower value 0.911 | S. cerevisiae deletion strains, locus YLR258W, strain gsy2, stronger effect = lower value 0.959 | S. cerevisiae deletion strains, locus YLR262C, strain YPT6 (second series), stronger effect = lower value 0.892 | S. cerevisiae deletion strains, locus YLR262C, strain YPT6, stronger effect = lower value 0.878 | S. cerevisiae deletion strains, locus YLR268W, strain sec22, stronger effect = lower value 1.06 | S. cerevisiae deletion strains, locus YLR320W, strain mms22, stronger effect = lower value 0.944 | S. cerevisiae deletion strains, locus YLR330W, strain CHS5, stronger effect = lower value 0.982 | S. cerevisiae deletion strains, locus YLR342W, strain FKS1 (second series), stronger effect = lower value 0.861 | S. cerevisiae deletion strains, locus YLR342W, strain FKS1, stronger effect = lower value 0.967 | S. cerevisiae deletion strains, locus YLR357W, strain rsc2, stronger effect = lower value 0.92 | S. cerevisiae deletion strains, locus YLR370C, strain arc18, stronger effect = lower value 0.945 | S. cerevisiae deletion strains, locus YLR371W, strain rom2, stronger effect = lower value 0.983 | S. cerevisiae deletion strains, locus YLR384C, strain iki3, stronger effect = lower value 0.981 | S. cerevisiae deletion strains, locus YLR418C, strain cdc73, stronger effect = lower value 1 | S. cerevisiae deletion strains, locus YML016C, strain PPZ1, stronger effect = lower value 0.957 | S. cerevisiae deletion strains, locus YML032C, strain rad52, stronger effect = lower value 1.01 | S. cerevisiae deletion strains, locus YML120C, strain ndi1, stronger effect = lower value 0.915 | S. cerevisiae deletion strains, locus YML124C, strain tub3, stronger effect = lower value 0.993 | S. cerevisiae deletion strains, locus YMR058W, strain fet3, stronger effect = lower value 0.944 | S. cerevisiae deletion strains, locus YMR078C, strain ctf18, stronger effect = lower value 0.99 | S. cerevisiae deletion strains, locus YMR125W, strain sto1, stronger effect = lower value 0.941 | S. cerevisiae deletion strains, locus YMR129W, stronger effect = lower value 0.985 | S. cerevisiae deletion strains, locus YMR205C, strain PFK2, stronger effect = lower value 0.983 | S. cerevisiae deletion strains, locus YMR223W, strain ubp8, stronger effect = lower value 0.938 | S. cerevisiae deletion strains, locus YMR231W, strain pep5, stronger effect = lower value 0.988 | S. cerevisiae deletion strains, locus YMR263W, strain SAP30, stronger effect = lower value 1 | S. cerevisiae deletion strains, locus YMR307W, strain GAS1, stronger effect = lower value 0.765 | S. cerevisiae deletion strains, locus YNL067W, strain RPL9B, stronger effect = lower value 0.979 | S. cerevisiae deletion strains, locus YNL071W, strain lat1, stronger effect = lower value 0.978 | S. cerevisiae deletion strains, locus YNL128W, strain TEP1, stronger effect = lower value 0.896 | S. cerevisiae deletion strains, locus YNL153C, strain GIM3, stronger effect = lower value 1.01 | S. cerevisiae deletion strains, locus YNL183C, strain NPR1, stronger effect = lower value 0.976 | S. cerevisiae deletion strains, locus YNL233W, strain BNI4, stronger effect = lower value 0.972 | S. cerevisiae deletion strains, locus YNL248C, strain rpa49, stronger effect = lower value 0.979 | S. cerevisiae deletion strains, locus YNL250W, strain rad50, stronger effect = lower value 0.982 | S. cerevisiae deletion strains, locus YNL271C, strain bni1, stronger effect = lower value 0.989 | S. cerevisiae deletion strains, locus YNL298W, strain CLA4, stronger effect = lower value 0.999 | S. cerevisiae deletion strains, locus YNL307C, strain MCK1, stronger effect = lower value 0.996 | S. cerevisiae deletion strains, locus YNL322C, strain KRE1 (second series), stronger effect = lower value 0.96 | S. cerevisiae deletion strains, locus YNL322C, strain KRE1, stronger effect = lower value 0.984 | S. cerevisiae deletion strains, locus YNR049C, strain mso1, stronger effect = lower value 0.969 | S. cerevisiae deletion strains, locus YNR052C, strain pop2, stronger effect = lower value 0.991 | S. cerevisiae deletion strains, locus YOL012C, strain htz1 0.552 | S. cerevisiae deletion strains, locus YOL147C, strain pex11, stronger effect = lower value 0.989 | S. cerevisiae deletion strains, locus YOR001W, strain rrp6, stronger effect = lower value 1.02 | S. cerevisiae deletion strains, locus YOR061W, strain CKA2, stronger effect = lower value 0.938 | S. cerevisiae deletion strains, locus YOR069W, strain VPS5, stronger effect = lower value 0.991 | S. cerevisiae deletion strains, locus YOR070C, strain gyp1, stronger effect = lower value 0.988 | S. cerevisiae deletion strains, locus YOR080W, strain dia2, stronger effect = lower value 0.956 | S. cerevisiae deletion strains, locus YOR083W, strain WHI5, stronger effect = lower value 0.919 | S. cerevisiae deletion strains, locus YOR106W, strain vam3, stronger effect = lower value 0.885 | S. cerevisiae deletion strains, locus YOR136W, strain idh2, stronger effect = lower value 0.99 | S. cerevisiae deletion strains, locus YOR144C, strain elg1, stronger effect = lower value 1.01 | S. cerevisiae deletion strains, locus YOR184W, strain ser1, stronger effect = lower value 0.998 | S. cerevisiae deletion strains, locus YOR231W, strain MKK1, stronger effect = lower value 1.03 | S. cerevisiae deletion strains, locus YOR265W, strain rbl2, stronger effect = lower value 0.956 | S. cerevisiae deletion strains, locus YOR270C, strain vph1, stronger effect = lower value 0.965 | S. cerevisiae deletion strains, locus YOR316C, strain cot1, stronger effect = lower value 1 | S. cerevisiae deletion strains, locus YPL051W, strain arl3, stronger effect = lower value 0.947 | S. cerevisiae deletion strains, locus YPL055C, strain LGE1, stronger effect = lower value 0.915 | S. cerevisiae deletion strains, locus YPL078C, strain atp4, stronger effect = lower value 0.947 | S. cerevisiae deletion strains, locus YPL106C, strain sse1, stronger effect = lower value 0.882 | S. cerevisiae deletion strains, locus YPL240C, strain hsp82, stronger effect = lower value 0.979 | S. cerevisiae deletion strains, locus YPL241C, strain CIN2, stronger effect = lower value 0.966 | S. cerevisiae deletion strains, locus YPL256C, strain CLN2, stronger effect = lower value 1.08 | S. cerevisiae deletion strains, locus YPR119W, strain clb2, stronger effect = lower value 0.993 | S. cerevisiae deletion strains, locus YPR141C, strain kar3, stronger effect = lower value 0.987 | S. cerevisiae deletion strains, locus YPR163C, strain tif3, stronger effect = lower value 1 | S. cerevisiae deletion strains, locus YPR167C, strain met16, stronger effect = lower value 0.997 | S. cerevisiae deletion strains, strain wtn01, stronger effect = lower value 1.01
active: S. cerevisiae deletion strains, locus YNL209W, strain ssb2, stronger effect = lower value 0.891 | S. cerevisiae deletion strains, locus YOL006C, strain TOP1, stronger effect = lower value 0.529 | S. cerevisiae deletion strains, locus YOR290C, strain snf2, stronger effect = lower value 0.86 | S. cerevisiae strains, strain wild type, stronger effect = lower value 0.9
